MITF inh: blocks human microphthalmia-associated transcription factor; inhibition, % at 2.6 µM; AlphaScreen MITF homodimerization, bead proximity signal; hit rate 0.91% among 650,000; in the data active = inhibition above about 50%;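 also: 0% = vehicle wells with protein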
Target sequence (O75030 whole entry, looked up): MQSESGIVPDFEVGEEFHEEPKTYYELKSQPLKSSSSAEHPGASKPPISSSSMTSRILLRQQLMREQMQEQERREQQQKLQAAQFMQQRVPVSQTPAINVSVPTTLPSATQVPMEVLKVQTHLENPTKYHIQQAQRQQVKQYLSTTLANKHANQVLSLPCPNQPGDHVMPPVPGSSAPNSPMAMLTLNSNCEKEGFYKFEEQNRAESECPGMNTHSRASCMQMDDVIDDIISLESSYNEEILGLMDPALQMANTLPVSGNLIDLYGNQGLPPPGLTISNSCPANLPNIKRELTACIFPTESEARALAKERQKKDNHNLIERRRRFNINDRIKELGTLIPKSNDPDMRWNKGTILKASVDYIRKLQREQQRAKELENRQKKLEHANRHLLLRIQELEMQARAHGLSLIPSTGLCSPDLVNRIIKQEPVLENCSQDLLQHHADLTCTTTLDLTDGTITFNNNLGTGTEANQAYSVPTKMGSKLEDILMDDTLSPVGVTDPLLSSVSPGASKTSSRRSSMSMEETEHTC
FBW7 act: human FBW7 E3 ligase activation, primary screen | Q969H0 | AlphaScreen FBW7–phospho-cyclin E peptide binding, activator screen | normalized activity (activation), % at 26.1 µM | hit rate 0.13% among 650,000 | AID 1259310; in the data active = normalized activity above about 1.9%;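 also: purified mutant Fbw7 with reduced substrate affinity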
GPR151 activ: activators of human GPR151 | AID 1508602 | activation, % at 11.2 µM | PathHunter beta-arrestin GPR151 cells, luminescence | Q8TDV0 | hit rate 1% among 650,000; in the data active = activation above about 4.9%;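 also: 0% = median of compound wells and 100% = cells with positive control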
TEAD-YAP block: TEAD-YAP interaction inhibition | HEK-TIYL cells, TEAD-Gal4/YAP UAS-luciferase luminescence | hit rate 1.4% among 640,000 | inhibition, % at 9.12 µM | AID 1259422; in the data active = inhibition above about 32%;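 also: 0% = median of test compound wells and 100% = reference inhibitor wells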
The depositor's hits bear a star; / = no result shown. Most compounds without a hit are left out; they make up all but 3.5% or so of the library.

SMILES | MITF inh | FBW7 act | GPR151 activ | TEAD-YAP block
O=C(NNC(=O)c1cccc(Br)c1)c1ccccc1 | -9.3 | -0.3 | -0.2 | -9.8
S=c1nc2c(n[nH]1)c1ccccc1n2Cc1ccccc1 | 2.6 | -0.2 | 1.1 | -8.6
COC(=O)Oc1ccc(/C=N/NC(=O)c2ccccc2O)cc1OC | -13.7 | 0.2 | -0.7 | -6.9
Cc1ccc(-n2cc(-c3ccccc3)c3c(N4CC(C)CC(C)C4)ncnc32)cc1Cl (configuration not stated) | 14.2 | 0.2 | 3.8 | 4.0
CCOC(=O)C(=N\O)/C(C)=N/NC(=O)CC#N | 71.4* | -0.1 | -0.9 | -5.7
CCOc1ccc(NC(=O)C23CC4CC(CC(O)(C4)C2)C3)cc1 | 2.0 | 0.0 | 0.5 | -6.5
CCN(CC)c1ccc2cc(-c3nc4ccccc4s3)c(=O)oc2c1 | -6.3 | 0.0 | -1.4 | 76.5*
COc1ccc(S(=O)(=O)Oc2ccc(C=C3C(=O)NC(=S)NC3=O)cc2OC)cc1 | -6.0 | -0.1 | 0.3 | 53.5*
COCCN(Cc1cccnc1)C(Cc1ccccc1)C1CCN(Cc2cnn(C)c2)CC1 (configuration not stated) | -4.5 | 7.6* | 2.2 | 5.7
COc1ccc(-c2nsc3c(N4CCCCC4C)ncnc23)cc1 (configuration not stated) | 9.7 | 0.2 | -0.6 | 93.1*
Cc1[nH]c2ccccc2c1C(=O)/C(C#N)=C/c1ccc(N(C)CCO)cc1 | 12.8 | 0.1 | 0.6 | 38.3*
COc1cc(Nc2cc(C)nc(NCc3ccc4c(c3)OCO4)n2)cc(OC)c1OC | 15.8 | 0.8 | 4.4 | 43.1*
O=C(Nc1ccc(F)cc1)N1CCN(Cc2nc3ccccc3n2Cc2ccccc2)CC1 | 3.3 | 0.1 | -1.3 | -25.3
N#CC1=C(N)C(C#N)(C#N)C(c2ccccc2)C2CCCC=C12 (configuration not stated) | 9.7 | 1.9* | 1.5 | 6.7
COc1ccc(-c2nsc3c(N4CCC(C(N)=O)CC4)ncnc23)cc1 | 2.3 | 0.2 | -1.4 | 39.0*
CC(=O)O[C@H]1C(=O)[C@@]2(C)[C@H]([C@H](OC(=O)c3ccccc3)[C@]3(O)C[C@H](OC(=O)[C@H](O)[C@@H](NC(=O)c4ccccc4)c4ccccc4)C(C)=C1C3(C)C)[C@]1(OC(C)=O)CO[C@@H]1C[C@@H]2O | 24.4 | 0.2 | -1.5 | 63.6*
CC(C)[C@H](NC(N)=O)C(=O)NCc1cccc(Cl)c1 | 1.7 | 0.0 | -0.7 | -1.1
Oc1c(C(Nc2cccnc2)c2ccccc2F)ccc2cccnc12 (configuration not stated) | 51.0* | -1.2 | -1.8 | 74.7*
Cc1cccc(OCC(=O)N(CCn2cccn2)c2nc3c(F)cccc3s2)c1 | 8.3 | 0.3 | 1.4 | 42.9*
O=C1NC2(CCN(C(=O)c3csc4c3CCCC4)CC2)Nc2ccccc21 | 20.6 | -0.1 | -1.3 | 40.4*
CCOC(=O)c1c[nH]c2cc(Cl)c(-c3ccco3)cc2c1=O | 11.7 | 0.6 | -0.4 | -3.8
COc1ccc(CC(=O)Nc2ccc(-c3nnc(-c4ccccc4)o3)cc2)cc1OC | 21.7 | 0.2 | -0.7 | -16.0
CCOC(=O)c1cccc(NC(=O)c2ccc3c(=O)n4c(nc3c2)CCCCC4)c1 | 3.4 | -0.2 | -0.3 | -2.2
CCCN(C(=O)c1coc(=O)c2ccccc12)c1ccccc1C | 1.3 | 0.1 | -0.7 | 38.2*
CCOc1ccc(NC(=O)c2cnn(-c3ccccc3)c2NC(=O)c2ccccc2F)cc1 | -0.6 | -0.2 | -0.8 | -7.2
SMILES | MITF inh | FBW7 act | GPR151 activ | TEAD-YAP block
O=C(Cn1cnc2sc3c(c2c1=O)CCCC3)NCc1ccccc1 | 10.1 | 0.2 | 0.2 | 20.6
COc1cc(Nc2nccn3c(-c4ccc(N(C)C)cc4)cnc23)cc(OC)c1OC | 12.6 | -0.7 | 3.2 | 55.3*
COCCNc1c(-c2ccc(OC)c(O)c2)nc2cnccn12 | -5.0 | 0.2 | -0.5 | -9.0
COc1ccc(CN2CCNC(=O)C2CC(=O)N2CCSCC2)c(OC)c1 (configuration not stated) | -3.3 | 0.1 | 0.6 | 13.2
CCCNc1cc(-c2c(C)nn(C)c2C)nc(N)n1 | -7.3 | -0.2 | 0.5 | 39.9*
O=C1C=C(Nc2ccc(Cl)cc2Cl)CC(c2ccco2)C1 (configuration not stated) | 39.2 | 0.5 | -0.5 | 39.2*
CCOC(=O)C1=C(C)N=c2s/c(=C\c3ccc(O)c(OC)c3)c(=O)n2C1c1cc(OC)ccc1OC (configuration not stated) | 10.6 | -0.1 | -1.2 | -1.1
COc1ccc(CN2CCN(Cc3nc4ccccc4s3)CC2CCO)cc1C (configuration not stated) | 8.6 | 0.0 | 0.3 | 2.3
COc1ccccc1N1CCN(C(=O)CN2CC=C[C@@H]2C(=O)NCCc2ccccc2)CC1 | -21.8 | 0.1 | 0.4 | 41.9*
NS(=O)(=O)c1ccc(NC(=O)c2cc(-c3ccccc3)nc3ccccc23)cc1 | 19.4 | 1.9* | -1.1 | 2.1
CN(C)c1cccc(Nc2nc(NC3CC3)c3ncn(-c4ccsc4)c3n2)c1 | -0.5 | 0.1 | -0.3 | 32.6*
CC(C)OC(=O)c1ccc(NC(=O)CCN2C(=O)c3ccccc3C2=O)cc1 | 5.1 | 0.0 | -0.5 | 1.2
Cc1cc(C)nc(-n2nc(C)cc2C)n1 | 1.9 | -0.1 | 0.5 | -6.3
CN(C)c1ccc(/C=C/c2sc3ccc4ccccc4c3[n+]2C)cc1 | 18.5 | 0.2 | -1.0 | 53.1*
c1cc(-c2cnc3ccc(NCc4ccc5c(c4)OCO5)nn23)ccn1 | 8.7 | 0.2 | -0.1 | 47.1*
NS(=O)(=O)c1ccc(Nc2nccc(-c3ccccc3)n2)cc1 | -5.1 | -0.2 | -0.6 | -16.0
Cc1ccc(NS(=O)(=O)c2ccc(F)cc2)cc1C | -2.6 | 0.2 | -0.6 | -13.1
Cc1cc(Cl)cc2c1N[C@H](c1ccncc1)C1CC=CC21 (some centres not stated) | -4.2 | -0.2 | -0.7 | -1.5
COc1ccc(-c2cn3cccnc3n2)cc1NC(=O)COc1ccc(Cl)cc1 | 18.6 | 0.7 | -1.1 | -29.2
Cc1nc(/C=C/c2ccc(Cl)cc2)sc1C(=O)O | -3.3 | -0.3 | -11.5 | 59.6*
Cc1[nH]n(-c2ccccc2)c(=O)c1C(=O)c1ccc(Cl)cc1 | -2.5 | 0.1 | -1.1 | 60.8*
O=C(Cn1nnc2ccccc21)N/N=C/c1cc([N+](=O)[O-])ccc1O | 73.5* | -0.3 | 0.0 | 8.7
COc1ccc2oc(=O)c(C(=O)NCCN3CCOCC3)cc2c1 | 21.9 | 0.0 | -0.1 | -4.3
CC(C)(C)OC(=O)N/N=C(\CC(=O)c1cccs1)C(F)(F)F | 8.1 | -0.6 | 0.9 | 7.2
O=C(Nc1nc2c(s1)CCCC2)c1cc(Cl)sc1Cl | 16.9 | 0.2 | -8.5 | 49.0*
COc1ccc(/C=C/c2ccnc(NS(=O)(=O)c3ccc(NC(=O)c4ccccc4)cc3)n2)cc1OC | -13.1 | 0.0 | -0.3 | -74.1
COc1cccc(C2(O)CSC3=C(C#N)C(c4cccc(Cl)c4)CC(=O)N32)c1 (configuration not stated) | 24.4 | 0.3 | 0.3 | 67.4*
CCOC(=O)C(NC(C)=O)(Nc1ccc(S(=O)(=O)Nc2ccc(OC)nn2)cc1)C(F)(F)F (configuration not stated) | 7.0 | 0.0 | 1.2 | -1.5
Oc1ccccc1-c1ncccn1 | 0.1 | -0.1 | -1.1 | -6.4

High-throughput results as filed in PubChem BioAssay.
